According to PubChem BioAssay:
Calls of active or inactive are those of the source. Unless noted, how the calls were made is not given here.

Tests used:
[1] = A549 cell viability effects, profiling panel, calcein-AM fluorescence, 48 h, basal (AID 1162); conditions: higher = more signal; further: test concentration not given here
[2] = adipocyte viability effects, profiling panel, cell-based, 3T3-L1 adipocytes, calcein-AM fluorescence, 48 h, basal (AID 1163); conditions: 3T3-L1 adipocytes viability, higher = more signal; further: test concentration not given here
[3] = HepG2 cell viability effects, profiling panel, calcein-AM fluorescence, 48 h, basal (AID 1164); conditions: higher = more signal; further: test concentration not given here
[4] = MM1S cell viability effects, profiling panel, calcein-AM fluorescence, 48 h, basal (AID 1165); conditions: higher = more signal;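 further: viability of MM1S multiple myeloma cells under basal unstimulated conditions; test concentration not given here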
[5] = basal RPMI8226 viability, no added stimulus, profiling panel, cell-based, calcein-AM fluorescence, 48 h, PK04 Diversity Set (AID 1166); conditions: RPMI8226 myeloma viability, higher = more signal;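 further: cells grown under basal conditions without added stimulus; test concentration not given here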
[6] = basal HepG2 mitochondrial membrane potential changes, profiling panel, cell-based, JC-1 fluorescence, 24 h, 100 nL compound (AID 1167); conditions: higher = more signal; further: test concentration not given here
[7] = basal 3T3-L1 adipocyte mitochondrial potential changes, profiling panel, cell-based, JC-1 fluorescence, 3T3-L1 adipocytes, 24 h, 100 nL compound (AID 1168); conditions: JC-1 mitochondrial fluorescence, higher = more signal, called active from +8 up or from −8 down; further: test concentration not given here
[8] = basal RPMI8226 mitochondrial membrane potential changes, profiling panel, cell-based, JC-1 fluorescence, 24 h, 100 nL compound (AID 1169); conditions: RPMI8226 myeloma, JC-1 mitochondrial potential fluorescence, higher = more signal; further: test concentration not given here
[9] = basal MM1S mitochondrial membrane potential changes, profiling panel, cell-based, JC-1 fluorescence, 24 h, 100 nL compound (AID 1170); conditions: higher = more signal; further: test concentration not given here
[10] = A549 lung cancer cell viability effects, profiling panel, resazurin fluorescence, 24 h, PK04 Diversity Set (AID 1171); conditions: higher = more signal, called active from +8 up or from −8 down; further: test concentration not given here
[11] = HepG2 liver cancer cell viability effects, profiling panel, resazurin fluorescence, 24 h, PK04 Diversity Set (AID 1172); conditions: higher = more signal; further: test concentration not given here
[12] = basal S. cerevisiae growth modulation, no modifier, primary screen, OD600, strain BY4716, 24 h, basal condition (AID 1173); conditions: OD600, 24 h, higher = more signal, called active from +8 up or from −8 down
[13] = MM1S myeloma cell viability, profiling panel, resazurin fluorescence, basal, 24 h, PK04 Diversity Set (AID 1174); conditions: higher = more signal, called active from +8 up or from −8 down;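 further: MM1S multiple myeloma cell line; test concentration not given here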
[14] = target: Dihydroorotate dehydrogenase (quinone), mitochondrial (Plasmodium falciparum (isolate 3D7)) (UniProt Q08210); test: PfDHODH enzyme inhibitors, primary screen, biochemical, C-terminal His tag, absorbance 600 nm (AID 1175); conditions: DCIP absorbance 600 nm, higher = more signal, called active from +8 up or from −8 down;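 further: recombinant parasite enzyme with a five histidine tag at its C terminus; test concentration not given here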
Dihydroorotate dehydrogenase (quinone), mitochondrial (Plasmodium falciparum (isolate 3D7)), sequence (Q08210 whole entry, looked up): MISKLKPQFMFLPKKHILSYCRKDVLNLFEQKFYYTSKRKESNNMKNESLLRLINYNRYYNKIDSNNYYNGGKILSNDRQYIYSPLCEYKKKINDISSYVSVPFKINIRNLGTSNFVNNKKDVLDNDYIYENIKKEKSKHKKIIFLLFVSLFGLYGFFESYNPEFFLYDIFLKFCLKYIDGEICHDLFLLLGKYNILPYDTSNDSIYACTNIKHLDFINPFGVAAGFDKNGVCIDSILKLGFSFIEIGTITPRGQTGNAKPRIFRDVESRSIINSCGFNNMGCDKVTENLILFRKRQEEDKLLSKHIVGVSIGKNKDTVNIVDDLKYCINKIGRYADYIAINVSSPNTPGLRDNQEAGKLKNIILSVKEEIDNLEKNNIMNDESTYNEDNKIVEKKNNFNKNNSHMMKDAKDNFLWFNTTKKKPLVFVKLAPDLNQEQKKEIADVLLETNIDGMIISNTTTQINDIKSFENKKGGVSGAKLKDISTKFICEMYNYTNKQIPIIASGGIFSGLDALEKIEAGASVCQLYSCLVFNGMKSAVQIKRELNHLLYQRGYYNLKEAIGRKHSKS

[15] = P. aeruginosa biofilm formation inhibitors, primary screen, strain PAO1, LB-PBS medium, absorbance 600 nm (AID 1176); further: test concentration not given here; conditions: P. aeruginosa PAO1 growth/biofilm, A600, 12 h; higher = more signal
[16] = S. cerevisiae RM11-1a growth modifiers, primary screen, strain RM11-1a, OD600, basal, 24 h (AID 1177); conditions: OD600, 24 h, higher = more signal, called active from +8 up or from −8 down;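 further: cultures grown under basal conditions with no added stressor; test concentration not given here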
[17] = E. coli acrAB mutant growth effects, primary screen, E. coli filamentation inducers, strain DRC39, OD650, 24 h (AID 1178); conditions: higher = more signal, called active from +8 up or from −8 down;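 further: growth measured as culture turbidity by optical density at 650 nm; test concentration not given here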
[18] = E. coli acrAB mutant growth effects, primary screen, E. coli filamentation inducers, strain DRC39, OD650, 48 h (AID 1179);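 further: screen aims at cell division blockers that make cells filament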; conditions: E. coli DRC39 delta-acrAB growth, higher = more signal, called active from +8 up or from −8 down
[19] = RPMI8226 myeloma cell viability, profiling panel, resazurin fluorescence, basal, 24 h, PK04 Diversity Set (AID 1180); conditions: higher = more signal;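 further: RPMI8826 multiple myeloma cell line at 5000 cells per well; test concentration not given here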
[20] = target: E3 ubiquitin-protein ligase XIAP (Homo sapiens) (UniProt P98170); test: XIAP binders, primary screen, biophysical, small-molecule microarray, fluorescence 635 nm (AID 1181); conditions: small-molecule microarray binding, higher = more signal;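 further: score merges 667 nm emission and signal to noise over triplicate slides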
E3 ubiquitin-protein ligase XIAP (Homo sapiens), sequence (P98170 whole entry, looked up): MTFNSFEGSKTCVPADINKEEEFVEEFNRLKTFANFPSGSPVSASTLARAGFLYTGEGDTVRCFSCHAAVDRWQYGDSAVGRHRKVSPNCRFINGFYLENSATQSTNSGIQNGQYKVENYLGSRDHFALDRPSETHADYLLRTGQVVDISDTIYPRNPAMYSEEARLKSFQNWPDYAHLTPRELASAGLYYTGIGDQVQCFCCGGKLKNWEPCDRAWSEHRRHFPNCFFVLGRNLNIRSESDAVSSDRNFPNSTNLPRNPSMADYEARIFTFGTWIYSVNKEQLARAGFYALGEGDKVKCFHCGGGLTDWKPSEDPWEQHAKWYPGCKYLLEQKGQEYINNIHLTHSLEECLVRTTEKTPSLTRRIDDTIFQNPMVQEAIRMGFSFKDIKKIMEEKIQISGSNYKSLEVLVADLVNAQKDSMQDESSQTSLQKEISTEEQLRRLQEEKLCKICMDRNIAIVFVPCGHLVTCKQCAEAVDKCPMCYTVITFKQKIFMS

SMILES | z-score [1] | z-score [2] | z-score [3] | z-score [4] | z-score [5] | z-score [6] | z-score [7] | z-score [8] | z-score [9] | z-score [10] | z-score [11] | z-score [12] | z-score [13] | composite z-score [14] | z-score [15] | z-score [16] | z-score [17] | z-score [18] | z-score [19] | composite z-score [20]
CC(C)=CCCC(C)=CCON=C1C[C@@H](O)[C@@H](O)[C@@H]2[C@@H]3C(=O)N(C[C@@H]4CCCO4)C(=O)[C@@H]3CC[C@H]12 | -0.0285 | -0.789 | -0.758 | 0.253 | -0.674 | -0.915 | -0.528 (inactive) | 0.569 | -0.789 | 0.691 (inactive) | 0.164 | -1.72 (inactive) | -0.58 (inactive) | 0.0911 (inactive) | 0.295 (inactive) | 1.8 (inactive) | -0.169 (inactive) | -0.543 (inactive) | -0.251 | -0.217
CCOC(=O)NN=C1C[C@@H](O)[C@@H](O)[C@@H]2[C@@H]3C(=O)N(Cc4ccccc4)C(=O)[C@@H]3CC[C@H]12 | 0.29 | 0.114 | -1.05 | 0.976 | -2 | 0.366 | 0.42 (inactive) | 0.334 | -0.68 | 0.939 (inactive) | 1.16 | -0.892 (inactive) | 1.41 (inactive) | -0.451 (inactive) | 0.483 (inactive) | -1.1 (inactive) | -0.077 (inactive) | 0.495 (inactive) | 1.89 | -0.27
CC(C)C[C@H](NC(=O)CCC1CC(OC(=O)NCc2cccc3ccccc23)CC2(CCCC(COC(=O)NCc3ccccc3)O2)O1)C(=O)NCC(c1ccccc1)c1ccccc1 (stereo not given in full) | -0.375 | 0.111 | -0.429 | -3.53 | -0.971 | -0.341 | 0.922 (inactive) | -0.802 | -0.715 | 0.337 (inactive) | 0.1 | -0.245 (inactive) | 0.284 (inactive) | -0.79 (inactive) | 0.851 (inactive) | -0.0457 (inactive) | 0.64 (inactive) | 0.628 (inactive) | 0.731 | -0.242
O=C1C[C@@H](O)[C@@H](O)[C@@H]2[C@@H]3C(=O)N(c4cccc(Oc5ccccc5)c4)C(=O)[C@@H]3CC[C@H]12 | -0.0402 | -0.231 | 0.0658 | 0.258 | -0.0527 | -0.101 | -1.02 (inactive) | -0.308 | 0.258 | 0.16 (inactive) | 0.0515 | 0.251 (inactive) | 0.0257 (inactive) | 0.0371 (inactive) | -0.601 (inactive) | 0.132 (inactive) | -0.539 (inactive) | -0.389 (inactive) | 0.0381 | -0.0448
CC(CCN1CCc2nc(-c3ccccc3)c(-c3ccccc3)cc2C1)=NOC[C@@H](O)[C@H]1O[C@@H]2OC(C)(C)O[C@@H]2[C@H]1O | 1.89 | -0.144 | 1.62 | -2.72 | -0.676 | 2.55 | -1.54 (inactive) | -0.109 | 0.0398 | -0.555 (inactive) | -0.31 | -3.84 (inactive) | -1.06 (inactive) | -0.897 (inactive) | 0.359 (inactive) | -0.187 (inactive) | 1.39 (inactive) | 0.431 (inactive) | -0.776 | 0.145
O=c1n(Cc2cc3c(cc2Cl)OCO3)c(=O)n2n1CC[C@@H]1C(=NOCc3ccccc3)[C@H]3O[C@H]3[C@@H](O)[C@@H]12 | 0.7 | -0.362 | 0.941 | -0.64 | 0.341 | 1.1 | 0.218 (inactive) | 0.185 | 0.178 | -1.11 (inactive) | -0.0806 | -1.61 (inactive) | -0.595 (inactive) | -1.22 (inactive) | 0.14 (inactive) | -1.8 (inactive) | -0.485 (inactive) | -0.628 (inactive) | -1.02 | -0.0365
COC(=O)CC=C[C@@H](C)[C@@H](C=NO[C@H](C)c1cn([C@@H]2COC[C@H]2O)nn1)NS(=O)(=O)c1ccc(C)cc1 | 0.802 | -0.628 | 1.16 | 0.111 | 0.188 | -0.156 | 0.766 (inactive) | 0.556 | -1.25 | -1.14 (inactive) | -1.37 | -0.335 (inactive) | -1.34 (inactive) | -0.753 (inactive) | 0.301 (inactive) | 0.278 (inactive) | 0.524 (inactive) | 1.29 (inactive) | -0.687 | -0.267
CCOC(=O)[C@H](CC(C)C)NC(=O)CCC1CC(OC(=O)NCc2cccc3ccccc23)CC2(CCCC(COC(=O)NCCOc3ccccc3)O2)O1 (stereo not given in full) | 2.15 | 0.519 | 0.335 | -1.32 | -0.273 | 1 | 0.661 (inactive) | -0.763 | -0.985 | 1.33 (inactive) | 0.329 | -0.895 (inactive) | 0.572 (inactive) | -0.785 (inactive) | -0.127 (inactive) | -0.879 (inactive) | 0.0446 (inactive) | 0.253 (inactive) | 1.57 | -0.142
COC(=O)CC=C[C@@H](C)[C@@H](C=NO[C@@H]1O[C@H](COC(C)=O)[C@@H](OC(C)=O)[C@H](OC(C)=O)[C@H]1OC(C)=O)NS(=O)(=O)c1ccc(C)cc1 | -0.4 | -0.387 | -0.416 | 0.27 | -1.81 | -0.365 | -1.39 (inactive) | -0.736 | 0.049 | -0.251 (inactive) | 0.22 | 0.653 (inactive) | -1.04 (inactive) | -0.069 (inactive) | 0.298 (inactive) | -0.186 (inactive) | -1.8 (inactive) | -0.57 (inactive) | -0.437 | -0.177
